Hit rate of the full screen: of about 52,000 compounds, about 4,300 (8.3%) were called active. Only a selection was taken, and actives are over-represented in it overall. Unmarked numbers belong to inactive results. Rule as the data show it: active = survival mostly below about 52% (no sharp cut-off); inactive = mostly above about 56%.
test system: DeltatarO mutant; experiment: growth inhibition of S. aureus wild type versus tarO mutant, primary screen, teichoic acid synthesis inhibitors, RN4220, OD600 (AID 463173); conditions: OD600, 18 h, hits give low values, screened at 18.75 µg/mL (by protocol)

Compound | survival
COc1ccc(OCc2nc3c4c(-c5ccc(OC)cc5)c(-c5ccc(OC)cc5)oc4ncn3n2)cc1 | 70%
Cc1cc(NC(=O)c2ccc(-c3ccc(Cl)cc3)o2)cc(-c2nc3ncccc3o2)c1O | 88%
CCCc1nc2ccccc2n1CC(O)COc1ccccc1 (stereo unspecified) | 69%
CCOc1ccccc1NC(=O)c1sc(-n2nc(C)c(CCC(C)C)c2C)nc1C | 69%
CCN(C(=O)Cn1cc(C(=O)c2ccc(F)cc2)c(=O)c2ccc(C)nc21)c1cccc(C)c1 | 71%
Cc1cc(Cl)ccc1NC(=O)CCCn1nc(C)c2c(C)n(-c3ccccc3)nc2c1=O | 112%
O=C(Cn1cc(SCc2ccc(F)cc2)c2ccccc21)N1CCCCC1 | 79%
O=C(CSc1nnnn1C1CCCC1)NCc1cccs1 | 103%
CC(CNC(=O)CCCn1c(=O)c2cccn2c2ccc(F)cc21)c1ccccc1 (stereo unspecified) | 35% (active)
CCCCSCCCNC(=O)C1CCN(Cc2nc(-c3ccc(CC)cc3)oc2C)CC1 | 46% (active)
CCOC(=O)C(C)Sc1nc(-c2ccccc2Cl)cc(-c2ccccc2)c1C#N (stereo unspecified) | 64%
Clc1ccc(-c2csc(=Nc3ccccc3)n2Cc2ccc3c(c2)OCO3)cc1 | 95%
O=C(c1cc2ccc3cccnc3c2[nH]1)N1CCN(c2cccc(C(F)(F)F)c2)CC1 | 0% (active)
CCN(CC)C(=O)Cn1c(=O)n(Cc2ccc(C(=O)NCCc3ccc(OC)c(OC)c3)cc2)c(=O)c2ccccc21 | 104%
CCOC(=O)c1cc(S(=O)(=O)NCc2ccccc2)[nH]n1 | 124%
COc1ccccc1N1CCN(C(=O)CCn2cnc3onc(-c4ccc(F)cc4)c3c2=O)CC1 | 66%
O=C(NCc1ccccc1F)c1ccc(CSc2nc3cccnc3n2Cc2ccccc2)cc1 | 75%
COc1ccc(-n2c(/C=C/c3cc(OC)c(OC)cc3OC)nc3cc4ccccc4cc3c2=O)cc1Cl | 115%
COc1ccccc1N1CCN(c2ncnc3c2nc2n3CCCC2)CC1 | 67%
CCCCNc1nc2c(-c3cccc(C)c3)nnn2c2ccccc12 | 98%
CCOc1ccc(NC(=O)CC2C(=O)N(c3ccccc3)C(=O)N2CCc2ccc(OC)cc2)cc1 (stereo unspecified) | 59%
O=C(O)CSc1nc2ccc(Cl)cc2[nH]1 | 84%

Compound | survival
Cc1nc(N2CCOCC2)c2c(C(=O)N3CCN(c4ccccc4)CC3)c(C)oc2n1 | 37% (active)
Cc1ccc(C2Nc3ccccc3-n3c(-c4ccccc4)c4c(=O)n(C)c(=O)n(C)c4c32)cc1 (stereo unspecified) | 41% (active)
N#C/C(=C\c1ccc(-c2ccc(C(=O)O)cc2)o1)c1nc2ccccc2[nH]1 | 77%
Cc1ccc(OCc2ccc(-c3nc(C#N)c(N4CCC(C)CC4)o3)o2)cc1 | 58%
COc1ccc(NC(=O)CSc2nc3ccncc3[nH]2)c(OC)c1 | 95%
CCOC(=O)c1cc(OC(=O)c2ccccc2OC)n(-c2ccccc2)n1 | 54%
O=C(Cn1nc2c(cc1=O)CCCC2)NCc1ccccc1Cl | 144%
CCCCN(C)C(=O)CSc1c2c(nc3ccc(Cl)cc13)CCCC2 | -2% (active)
Cc1cccc(OCCSc2nc3ccccc3n2CC(=O)N2CCOCC2)c1C | 50%
CCOC(=O)c1c(NC(=O)c2ccc(OC)c(OC)c2)sc2c1CCCCC2 | 58%
O=C(NC1CCCCCC1)C1CCN(C(=O)N2CCOc3ccccc32)CC1 | 76%
COc1cc(OC)cc(C(=O)Nc2cc(-c3nc4cccnc4s3)ccc2C)c1 | 43% (active)
Cc1ccc(CCNC(=O)CCc2cn(Cc3ccccc3C)c3ccccc23)cc1 | 68%
COc1ccc(C2C(C(=O)Nc3ccccc3)=C(C)Nc3c(C(=O)Nc4ccccc4)cnn32)cc1 (stereo unspecified) | 126%
CCCCN1C(=O)c2[nH]nc(-c3ccccc3O)c2C1c1ccc(OCc2ccccc2)cc1 (stereo unspecified) | 43% (active)
O=c1c2sccc2n(Cc2cc(=O)n3ccccc3n2)c(=O)n1-c1cc(F)ccc1F | 69%
CCN(CC)CCCNc1nc(C)nc2c1nnn2Cc1ccccc1 | 94%
COc1ccccc1-c1nn(CCC(=O)Nc2cccc(C(C)=O)c2)c2nc(C)cc(C)c12 | 69%
Cc1cc(S(=O)(=O)Nc2ccc3oc4c(c3c2)CCCC4)ccc1Cl | 41% (active)
COc1ccc(-c2cc(C(=O)Oc3ccc(Cl)cc3)c3ccccc3n2)cc1 | 49% (active)
Cc1cc(C)c(S(=O)(=O)N2CCC(N3CCN(Cc4ccccc4)C(=O)C3=O)CC2)c(C)c1 | 68%
O=C(NCCN1CCCCC1)Nc1c[nH]c2c(Cl)cccc2c1=O | 102%

Compound | survival
CCOC(=O)c1c(NC(=O)/C=C/c2ccc(C(C)C)cc2)sc2c1CCC2 | 56%
COc1ccc(-c2noc(CCC(=O)Nc3ccccc3Cl)n2)cc1OC | 97%
Cc1ccc2ncc(C(=O)N3CCN(c4ccccc4F)CC3)c(=O)n2c1 | 102%
COc1ccccc1CNC(=O)c1ccc2c(c1)N(Cc1c(F)cccc1Cl)C(=O)CS2 | 43% (active)
Fc1ccc(-c2ccc(CNCCSc3nnnn3-c3ccccc3)o2)cc1 | 28% (active)
COc1cc(-c2nc3sccn3c2Nc2c(C)cccc2C)ccc1O | 125%
O=C(Nc1ccc(F)cc1)C1CCN(c2nc3ccccc3n3cccc23)CC1 | 75%
O=c1[nH]c(Nc2nc3ccccc3o2)nc2ccccc12 | 95%
Cc1cc(OCC(=O)NCCc2nc3ccccc3[nH]2)cc(C)c1Cl | 44% (active)
COc1ccc(NC(=O)c2cc(S(=O)(=O)N3CCOCC3)cn2C)cc1Cl | 108%
Cc1cc(NC(=O)CSc2nc3c([nH]c4ccccc43)c(=O)n2-c2ccccc2F)no1 | 88%
COc1ccc(OC)c(CNC(=O)C2CCN(S(=O)(=O)c3cn(C)cn3)CC2)c1 | 83%
O=C(CNCCCN1CCOCC1)Nc1ccc(OC(F)(F)F)cc1 | 99%
CCc1ccc(-c2cn3c(n2)sc2cc(C(=O)NCC(C)c4ccccc4)ccc23)cc1 (stereo unspecified) | 69%
N#CC(C#N)=C(C(C#N)=C1Nc2ccccc2N1)c1ccccc1F | 59%
Cc1ccc(-c2noc(CN(C3CCCCC3)S(=O)(=O)c3ccc(F)cc3)n2)cc1 | 78%
Cc1cc2nn(-c3ccccc3)nc2cc1NC(=O)c1cccc2c(Cl)cccc12 | 43% (active)
CC(=O)Nc1ccccc1-c1nc2ccccc2n(C(C)C(=O)Nc2cccc(C)c2C)c1=O (stereo unspecified) | 100%
CC(C)Oc1ccc(C(=O)N2CCN(CCc3ccccn3)CC2)cc1 | 68%
COc1ccc(S(=O)(=O)NCCc2cn3ccsc3n2)cc1 | 86%
Cn1c(=O)[nH]c(=O)c2c1nc(NCCO)n2CC(O)COc1ccccc1 (stereo unspecified) | 165%
CCOC(=O)c1cccc(NC(=O)N2CC=C(c3c[nH]c4ccccc34)CC2)c1 | 83%

— PubChem BioAssay AID463173 (ICCB-Longwood Screening Facility, Harvard Medical School, 2010)
